Several values for one entry are separate records, joined by “and”; a condition that tells them apart may be missing. Equal values may be shown once. Records with an inconclusive call do not appear. Activity calls are given as the source filed them. Unless noted, the call rests on the fitted dose curve; in most records, active means well fitted curve in the direction sought with a large enough effect; inconclusive means small, poorly fitted or top-dose-only effect, or another doubt; inactive means no such curve, though single readings can be large; an effect the other way counts as inactive or inconclusive.
Legend:
[1] = Cell Viability - Hek293 (AID 427;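 active means compounds whose dose-response curve shows a full or clear partial loss of cell viability, called from curve shape rather than a numeric limit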;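 further: potency means the concentration at half of the fitted maximal effect; cells exposed to compound for 40 hours at 37 °C before reading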); conditions: qHTS
In short: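 Luminescent ATP read-out (CellTiter-Glo, 20 min RT) after 40 hr compound exposure at 37 °C in complete medium. Signal normalized to DMSO (basal) and 100 uM tamoxifen (100% inhibition); concentration-response fitted with the standard Hill equation to give AC50.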

[2] = Cell Viability - HepG2 (AID 433; calls by dose curve;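 further: potency means the concentration at half of the fitted maximal effect; potency for ATP loss meaning cytotoxicity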); conditions: qHTS
In short: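 In this qHTS format, a 40 h, 37 °C compound incubation of HepG2 cells in complete medium precedes a 20 min CellTiter-Glo step at room temperature. Tamoxifen and doxorubicin serve as positive controls; Hill-equation fits yield AC50.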

[3] = Cell Viability - NIH 3T3 (AID 541); conditions: NIH 3T3 cell viability, qHTS; activity change, negative = cytotoxicity: at 92.2 µM (top of the series); further: nearly all actives have a fitted effect of over 25% in size; further: potency means the concentration at half of the fitted maximal effect;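 on activity change, negative = cytotoxicity: plate controls were DMSO alone for no effect and tamoxifen positive control for full effect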
In short: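 NIH 3T3 mouse embryo fibroblasts (1000 cells/well) were plated in complete medium and treated with compound for 40 hr at 37 °C. Viability was read as intracellular ATP by CellTiter-Glo luminescence; AC50 values came from Hill-equation fits of concentration-response data.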

[4] = Cell Viability - HUV-EC-C (AID 542); conditions: HUV-EC-C endothelial cell viability, qHTS; series mostly up to 92.2 µM; further: nearly all actives have a fitted effect of over 35% in size; further: potency means the concentration at half of the fitted maximal effect; on activity change, negative = cytotoxicity: on the % scale 0 is the no-effect control and ±100 the full control effect
In short: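 HUV-EC-C normal human vascular endothelial cells, 1000 cells/well, pre-incubated 5 hr at 37 °C, then exposed to compounds for 40 hr at 37 °C in complete medium. Viability measured as intracellular ATP by CellTiter-Glo luminescence; AC50 from Hill fits.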

[5] = Cell Viability - Mesenchymal (AID 546); conditions: mesenchymal cells viability, qHTS; activity change, negative = cytotoxicity: at 91.7 µM (top of the series);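 further: cells exposed to compound for 40 hours before reading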; further: potency means the concentration at half of the fitted maximal effect
In short: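 Normal human renal glomerulus-derived kidney mesenchymal cells, 1000 per well in complete medium, were treated with compounds for 40 hr at 37 °C. Viability was read as intracellular ATP by CellTiter-Glo luminescence; AC50 values came from Hill-equation fits of qHTS concentration-response data.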

[6] = Cellular Toxicity (caspase-3) HUV-EC-C (AID 656); conditions: HUV-EC-C cells, caspase-3 activation (apoptosis); series mostly up to 92.2 µM; further: potency means the concentration at half of the fitted maximal effect
In short: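 Concentration-dependent caspase 3/7 induction was assessed in HUV-EC-C cells exposed for 16 hours. Data scaled between DMSO and tamoxifen (100 uM) controls.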

[7] = Cellular Toxicity (caspase-3) Mesangial (AID 660); conditions: mesangial cells, normalized: DMSO 0%, 100 µM tamoxifen 100%; at 91.7 µM (top of the series);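 further: cells exposed to compound for 16 h before the caspase read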
In short: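 Human renal glomerular mesangial cells (1000/well) were treated with compounds for 16 h at 37 °C in complete medium, then caspase 3/7 activity was read by Caspase-Glo luminescence. Data were normalized to DMSO and 100 uM tamoxifen; AC50 from Hill fits.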

[8] = Cellular Toxicity (caspase-3) H-4-II-E (AID 663); conditions: H-4-II-E rat hepatoma; Potency: caspase-3 activation; caspase-3 activation: at 92.2 µM (top of the series), scaled: DMSO 0%, 100 µM tamoxifen 100%; further: potency means the concentration at half of the fitted maximal effect;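 on caspase-3 activation: cells exposed to compound for 16 hr before readout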
In short: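 Luminescence from caspase-cleaved aminoluciferin substrate, read 20 min after reagent addition, reports caspase 3/7 activation in rat H-4-II-E cells after 16 hr compound exposure. Normalized to DMSO (basal) and 100 uM tamoxifen (100%); AC50 from Hill fits.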

[9] = Cellular Toxicity (caspase-3) Hek293 (AID 664); conditions: HEK293 caspase-3 activation, DMSO = 0%, 100 µM tamoxifen = 100%; at 92.2 µM (top of the series);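 further: cells exposed to compound for 16 h at 37 °C before readout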
In short: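 HEK293 cells were exposed to compounds in complete medium for 16 hr at 37 °C, then caspase-3/7 activity was read by Caspase-Glo 3/7 luminescence after 20 min at room temperature. Data normalized to DMSO and 100 uM tamoxifen; AC50 from Hill fits.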

[10] = Cellular Toxicity (caspase-3) NIH 3T3 (AID 666); conditions: NIH 3T3 caspase-3 activation, apoptosis/toxicity; series mostly up to 92.2 µM; further: potency means the concentration at half of the fitted maximal effect;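 on caspase-3 activation: 0% = DMSO basal and 100% = 100 µM tamoxifen stimulation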
In short: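 Mouse NIH 3T3 fibroblasts (1000 cells/well) were treated with compound for 16 hr at 37°C in complete medium; caspase-3/7 activity was read by Caspase-Glo luminescence. Normalized to DMSO and 100 uM tamoxifen; AC50 from Hill fits.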

[11] = Cell Viability - LYMP1-002 - Assay at 16 hr (AID 948); conditions: LYMP1-002 lymphoblastoid cell viability; series mostly up to 92.2 µM; further: potency means the concentration at half of the fitted maximal effect;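 on activity change, negative = cytotoxicity: 0% = DMSO alone and full effect = 92 µM tetraoctylammonium bromide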
In short: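 In this qHTS, lymphoblastoid LYMP1-002 cells (human) receive compounds for 16 hr at 37 C. Viability is taken from CellTiter-Glo ATP luminescence, and AC50 derives from standard Hill fits.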

[12] = Cell Viability - LYMP1-003 - Assay at 24 hr (AID 963); conditions: LYMP1-003 lymphoblastoid cell viability; series mostly up to 92.2 µM; further: potency means the concentration at half of the fitted maximal effect
In short: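 Human lymphoblastoid LYMP1-003 cells (2500/well) were rested 5 hr at 37 C, then exposed to compounds in complete medium for 24 hr at 37 C. Cellular ATP was quantified by CellTiter-Glo luminescence, and AC50 values came from Hill fits of concentration-response data.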

[13] = Cell Viability - LYMP2-003 (AID 965); conditions: LYMP2-003 lymphoblastoid cell viability; series mostly up to 92.2 µM;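 further: cells exposed to compounds for 24 h before reading; nearly all actives have a fitted effect of over 50% in size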; further: potency means the concentration at half of the fitted maximal effect;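 on activity change, negative = cytotoxicity: 0% = DMSO only and full effect = 92 µM tetraoctylammonium bromide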
In short: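 qHTS, human lymphoblastoid line, 2500 cells/well, complete medium. 24 h drug, 37 C. ATP-based luminescent readout; Hill-fit AC50.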

[14] = Cell Viability - LYMP2-025 (AID 976); conditions: LYMP2-025 lymphoblastoid cell viability; series mostly up to 92.2 µM; further: potency means the concentration at half of the fitted maximal effect;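 on activity change, negative = cytotoxicity: plate controls were DMSO only for no effect and tetraoctylammonium bromide control for full effect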
In short: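 Human lymphoblastoid LYMP2-025 cells (2500/well) were pre-incubated 5 hr at 37 C, then treated with compounds for 24 hr at 37 C in complete medium. Viability was read as intracellular ATP by CellTiter-Glo luminescence; AC50 from Hill fits.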

[15] = Cell Viability - LYMP2-007 (AID 979); conditions: LYMP2-007 lymphoblastoid cell viability; series mostly up to 92.2 µM;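 further: cells exposed to compound for 24 h before reading; nearly all actives have a fitted effect of over 60% in size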; further: potency means the concentration at half of the fitted maximal effect;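 on activity change, negative = cytotoxicity: 0% = DMSO only and the negative end = 92 µM tetraoctylammonium bromide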
In short: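 Human lymphoblastoid cells (2500/well) were plated in complete medium, incubated 5 hr at 37 C, then exposed to compounds for 24 hr at 37 C. Intracellular ATP was read by CellTiter-Glo luminescence after 30 min at room temperature; AC50 from Hill fits.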

[16] = Cell Viability - LYMP1-002 - Assay at 24 hr (AID 993); conditions: LYMP1-002 lymphoblastoid cells viability; series mostly up to 92.2 µM; further: potency means the concentration at half of the fitted maximal effect; on activity change, negative = cytotoxicity: on the % scale 0 is the no-effect control and ±100 the full control effect
In short: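 Human lymphoblastoid LYMP1-002 cells, 2500/well in complete medium, were treated with compounds for 24 h at 37 C; intracellular ATP was read by CellTiter-Glo luminescence. AC50 values came from Hill-equation fits of qHTS concentration-response data.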

[17] = biological target: Voltage-gated inwardly rectifying potassium channel KCNH2 (Homo sapiens) (UniProt Q12809); experiment: qHTS Assay for Small Molecule Inhibitors of the Human hERG Channel Activity (AID 588834); conditions: U2OS BacMam hERG, FluxOR thallium flux fluorescence; series mostly up to 92.2 µM;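 further: lower thallium flux fluorescence means stronger hERG block; nearly all actives have a fitted effect of over 50% in size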; further: potency means the concentration at half of the fitted maximal effect
Sequence of Voltage-gated inwardly rectifying potassium channel KCNH2 (Homo sapiens) (Q12809 whole entry, looked up): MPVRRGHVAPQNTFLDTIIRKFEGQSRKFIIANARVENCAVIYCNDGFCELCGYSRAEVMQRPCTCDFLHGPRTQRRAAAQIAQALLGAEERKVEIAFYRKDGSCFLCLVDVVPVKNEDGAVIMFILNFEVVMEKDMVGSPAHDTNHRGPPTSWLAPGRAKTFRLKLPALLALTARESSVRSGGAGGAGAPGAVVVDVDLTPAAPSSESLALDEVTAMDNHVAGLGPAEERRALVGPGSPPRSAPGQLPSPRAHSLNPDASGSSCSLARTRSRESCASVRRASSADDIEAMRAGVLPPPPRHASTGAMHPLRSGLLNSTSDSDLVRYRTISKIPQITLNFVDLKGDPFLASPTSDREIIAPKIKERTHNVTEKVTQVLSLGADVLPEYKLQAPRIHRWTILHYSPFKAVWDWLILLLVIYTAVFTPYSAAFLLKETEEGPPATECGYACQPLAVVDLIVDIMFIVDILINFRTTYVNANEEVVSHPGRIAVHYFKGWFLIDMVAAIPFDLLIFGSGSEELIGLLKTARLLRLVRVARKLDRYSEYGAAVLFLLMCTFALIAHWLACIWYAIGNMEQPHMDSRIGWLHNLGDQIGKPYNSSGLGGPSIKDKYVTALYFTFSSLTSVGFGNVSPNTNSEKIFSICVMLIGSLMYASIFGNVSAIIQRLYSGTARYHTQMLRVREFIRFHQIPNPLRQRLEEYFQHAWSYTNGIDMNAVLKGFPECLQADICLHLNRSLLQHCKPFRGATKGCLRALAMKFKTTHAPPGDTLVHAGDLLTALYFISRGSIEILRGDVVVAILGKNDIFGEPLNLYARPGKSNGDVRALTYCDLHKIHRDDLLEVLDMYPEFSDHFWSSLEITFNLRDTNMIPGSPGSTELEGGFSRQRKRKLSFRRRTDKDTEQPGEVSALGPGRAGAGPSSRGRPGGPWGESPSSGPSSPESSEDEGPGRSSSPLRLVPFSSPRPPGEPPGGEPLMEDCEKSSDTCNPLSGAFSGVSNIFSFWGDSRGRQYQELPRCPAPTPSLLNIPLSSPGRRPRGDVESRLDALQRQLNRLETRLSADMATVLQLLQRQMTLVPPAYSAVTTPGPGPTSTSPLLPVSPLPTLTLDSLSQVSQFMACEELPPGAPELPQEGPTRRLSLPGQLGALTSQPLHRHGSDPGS
In short: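 Blockade is seen as reduced FluxOR thallium-flux fluorescence in U2OS cells expressing hERG from a BacMam construct, in Opti-MEM with 2% FCS. Concentration-response data fitted to the Hill equation for AC50.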

[18] = qHTS assay for small molecule disruptors of the mitochondrial membrane potential - 1 hr assay (AID 651754; calls by dose curve; further: nearly all actives have a fitted effect of over 35% in size; further: potency means the concentration at half of the fitted maximal effect); conditions: series mostly up to 92.2 µM
In short: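 HepG2 cells, attached overnight at 37C, were exposed to compound or DMSO vehicle for 1 hr at 37C, 5% CO2, then stained with Mito-MPS dye for 30 min. Red aggregate versus green monomer fluorescence reports membrane potential.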

[19] = qHTS assay for small molecule disruptors of the mitochondrial membrane potential - 5 hr assay (AID 651755; calls by dose curve; further: nearly all actives have a fitted effect of over 40% in size; further: potency means the concentration at half of the fitted maximal effect); conditions: JC-1-type ratio dye; series mostly up to 92.2 µM
In short: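 HepG2 cells, attached overnight at 37C, were exposed to compound or DMSO for 5 hr at 37C, 5% CO2. Mito-MPS dye was then added for 30 min, and fluorescence read at 490/535 nm (monomers) and 540/590 nm (aggregates).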

[20] = qHTS assay for cell viability of the p53RE-bla HCT-116 cell line (AID 743292); conditions: p53RE-bla HCT-116 viability, ATP luminescence, 16 h; series mostly up to 95 µM; further: nearly all actives have a fitted effect of over 55% in size; further: potency means the concentration at half of the fitted maximal effect; on activity change, negative = cytotoxicity: on the % scale 0 is the no-effect control and ±100 the full control effect
In short: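 ATP-based luminescence, 16 h compound exposure at 37 C, p53RE-bla HCT-116 cells at 4,000/well.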

O=C(/C=C/c1ccc(O)c(O)c1)OC1C[C@](O)(C(=O)O)C[C@@H](O)[C@H]1O (some centres undefined)
inactive: Potency [1] > 92 µM | Potency [2] > 92 µM | Potency [3] | Potency [4] | Potency [5] | Potency [6] | caspase-3 activation [7] -0.588% and 1.58% | caspase-3 activation [8] 0.575% and -0.278% | caspase-3 activation [9] 0.862% and -1.58% | Potency [10] | Potency [11] | Potency [12] | Potency [13] | Potency [14] | Potency [15] | Potency [16] | Potency [17] | Potency [18] | Potency [19] | Potency [20]

c1ccc2c(c1)-c1cccc3c1c-2cc1ccccc13
inactive: Potency [1] > 92 µM | Potency [2] > 92 µM | Potency [4] | Potency [6] | caspase-3 activation [7] -0.695% | caspase-3 activation [8] 11.1% | caspase-3 activation [9] -2.54% | Potency [10] | Potency [11] | Potency [12] | Potency [13] | Potency [14] | Potency [15] | Potency [16] | Potency [17] | Potency [18] | Potency [19] | Potency [20]

Cc1cc(O)c(C(C)(C)C)cc1Sc1cc(C(C)(C)C)c(O)cc1C
inactive: Potency [10]
active: Potency [1] 33.7 µM | Potency [2] 32.3 µM | Potency [4] 39.8 µM | Potency [5] 15.8 µM | Potency [6] 50.1 µM | caspase-3 activation [7] 140% | Potency [8] 31.6 µM | caspase-3 activation [9] 230% | Potency [11] 50.1 µM | Potency [12] 39.8 µM | Potency [13] 31.6 µM | Potency [14] 39.8 µM | Potency [15] 31.6 µM | Potency [16] 31.6 µM | Potency [17] 39.8 µM | Potency [18] 10.6 µM | Potency [19] 16.8 µM | Potency [20] 28.2 µM and 25.1 µM

Cc1cccc(O)c1C
inactive: Potency [1] > 92 µM | Potency [2] > 92 µM | Potency [3] | Potency [4] | Potency [5] | Potency [6] | caspase-3 activation [7] -0.758% | caspase-3 activation [8] 0.768% | caspase-3 activation [9] 0.349% | Potency [10] | Potency [11] | Potency [12] | Potency [13] | Potency [14] | Potency [15] | Potency [16] | Potency [17] | Potency [18] | Potency [19] | Potency [20]

CCCCCCCC[N+](CCCCCCCC)(CCCCCCCC)CCCCCCCC
active: Potency [1] 7.17 µM | Potency [2] 4.92 µM | Potency [3] 3.16 µM | Potency [4] 12.6 µM | Potency [5] 10 µM | Potency [10] 31.6 µM | Potency [11] 6.31 µM | Potency [12] 7.94 µM | Potency [13] 10 µM | Potency [14] 12.6 µM | Potency [15] 2.51 µM | Potency [16] 3.16 µM | Potency [17] 0.355 µM | Potency [18] 3.35 µM | Potency [19] 2.66 µM | Potency [20] 44.7 µM

O=C(OCC(COC(=O)c1ccccc1)(COC(=O)c1ccccc1)COC(=O)c1ccccc1)c1ccccc1
inactive: Potency [1] > 92 µM | Potency [2] > 92 µM | Potency [3] | Potency [4] | Potency [5] | Potency [6] | caspase-3 activation [7] -0.308% | caspase-3 activation [8] -0.12% | caspase-3 activation [9] 2.36% | Potency [10] | Potency [11] | Potency [12] | Potency [13] | Potency [14] | Potency [15] | Potency [16] | Potency [17] | Potency [20]

CN1[C@H]2CC(OC(=O)[C@H](CO)c3ccccc3)C[C@H]1[C@H]1O[C@H]12 (some centres undefined)
inactive: Potency [1] > 92 µM | Potency [2] > 92 µM | Potency [3] | Potency [4] | Potency [5] | Potency [6] | caspase-3 activation [7] -0.382% and 0.0869% | caspase-3 activation [8] 0.771% and -1.21% | caspase-3 activation [9] -1.68% and 4.08% | Potency [10] | Potency [11] | Potency [12] | Potency [13] | Potency [14] | Potency [15] | Potency [16] | Potency [18] | Potency [19] | Potency [20]

CCCCCC/C(C=O)=C\c1ccccc1
inactive: Potency [1] > 92 µM | Potency [2] > 92 µM | Potency [3] | Potency [4] | Potency [5] | Potency [6] | caspase-3 activation [7] 1.26% | caspase-3 activation [8] 0.146% | caspase-3 activation [9] 2.43% | Potency [10] | Potency [11] | Potency [12] | Potency [13] | Potency [14] | Potency [15] | Potency [16] | Potency [18] | Potency [19] | Potency [20]

O=Cc1ccc(Cl)c(Cl)c1
inactive: Potency [1] > 92 µM | Potency [2] > 92 µM | Potency [3] | Potency [4] | Potency [5] | Potency [6] | caspase-3 activation [7] -1.53% | caspase-3 activation [8] 0.309% | caspase-3 activation [9] 1.45% | Potency [10] | Potency [11] | Potency [12] | Potency [13] | Potency [14] | Potency [15] | Potency [16] | Potency [17] | Potency [18] | Potency [19] | Potency [20]
